# Pf growth 48h: Primary qHTS for delayed death inhibitors of the malarial parasite plastid, 48 hour incubation; P. falciparum luciferase growth in erythrocytes, 48 h; Potency, µM (series often up to 28.7 µM), for the others: top-dose activity change, negative = inhibition, hits mostly inhibitors; hit rate 5.9% among 310,000; AID 504832, 2011
#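 Parasite viability was followed by luminescence of a genomically integrated firefly luciferase. Cultures held 0.1% parasitemia at 2% hematocrit (final), incubated under 5% CO2 at 37 C.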
# HCV inhibitor: qHTS Assay for Inhibitors of Hepatitis C Virus (HCV); Huh7.5.1 HCVcc-Cre infection, luciferase reporter, 44 h; Potency, µM (top dose mostly 41.8 µM), for inactives: top-dose activity change, negative = inhibition, usual class: inhibitors; hit rate 3.4% among 340,000; AID 651820, 2012
#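 Cells seeded at 1,000/well and cultured 4 h, then compounds added followed by HCVcc-Cre virus (~0.5 moi). After 44 h further culture, luciferase substrate was added, plates held 15 min at room temperature, and luminescence read for 15 sec.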
# AMA1 RON2 block: qHTS for Inhibitors of AMA1-RON; Towards Development of Antimalarial Drug Lead: Primary Screen | AlphaScreen AMA1-biotinylated RON2 peptide binding | hit rate 0.2% among 360,000 | Plasmodium falciparum AMA1 (3D7) - RON2 peptide interaction | AID 720542, 2013 | Potency, µM (highest dose often 58.2 µM), for the others: at the highest dose activity change, negative = inhibition, usual class: inhibitors;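 also: 0% = vehicle wells and -100% = peptide control; nearly all actives have a fitted effect of over 45% in size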
#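 AMA1 (3D7) with his tag at 25 nM final met compounds first, then biotinylated RON2 peptide at 25 nM; detection used donor plus acceptor beads, 10 µg/mL apiece, read by AlphaScreen after 30 min at room temperature.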
# Pf growth 96h: Primary qHTS for delayed death inhibitors of the malarial parasite plastid, 96 hour incubation | P. falciparum luciferase reporter growth, 96 h | Potency, µM (doses to about 28.7 µM), inactives show at the highest dose activity change, negative = inhibition, usual class: inhibitors | hit rate 6.9% among 320,000 | AID 504834, 2011
#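 Parasite growth measured via integrated firefly luciferase reporter in P. falciparum. Infected erythrocytes at 2% hematocrit, 0.05% parasitemia final were treated 96 hours at 37 C under 5% CO2, and luminescence was read.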
# Numbers without * were called inactive; ? = inconclusive; nt = no result shown; [ ] = dose if it differs, or a comment. Most compounds without a hit are left out; they make up all but 11% or so of the library. Calls follow the shape of the dose curve; as a rule, active = well fitted curve in the direction sought with a large enough effect; inconclusive = small, poorly fitted or top-dose-only effect, or another doubt; inactive = no such curve, though single readings can be large; an effect the other way counts as inactive or inconclusive. Unless noted, % is scaled to controls: 0 for no effect and ±100 for the full control effect; potency is read from the fitted curve at half-maximal effect.
SMILES,Pf growth 48h,HCV inhibitor,AMA1 RON2 block,Pf growth 96h
CCN(c1ccc(C)cc1)S(=O)(=O)c1nnc(NC(=O)c2ccco2)s1,-8%,13%,15%,?
COc1ccc(N2CCN(C(=O)c3ccc4c(c3)CCN4S(=O)(=O)c3ccccc3)CC2)cc1,2%,?,?,3%
CCn1cc(C(=O)O)c(=O)c2cc(F)c(N/N=C/c3ccccc3[N+](=O)[O-])cc21,6%,3%,24%,6%
CCC(=O)NC1=C(NC(C)c2ccccc2)C(=O)c2ccccc2C1=O (stereo unspecified),nt,-2%,-14%,0.93µM*
CC(=O)NC(CC(=O)NCCc1ccccc1)c1ccccc1 (stereo unspecified),14%,0%,-12%,-11%
CCOc1ccc(-n2cnc3scc(-c4ccc(OC)c(OC)c4)c3c2=O)cc1,?,?,-22%,2.6µM*
Cc1c(O)cccc1C(=O)N[C@@H](CSc1ccccc1)[C@H](O)CN1C[C@H]2CCCC[C@H]2C[C@H]1C(=O)NC(C)(C)C,6.6µM*,10µM*,-6%,?
COc1cc([N+](=O)[O-])cc(/C=N/NC(=O)c2ccc(NC(=O)c3ccc(C)cc3)cc2)c1O,9%,2.5µM*,17%,13%
CC(C)CN1CCC(=O)N(CCSc2ccc(Br)cc2)CC1,93%,40%,28%,?
Cn1nc(C(=O)NC2CCCC2)c2ccccc2c1=O,9%,-2%,11%,3%
Cc1ccc2c(c1)C1C=CCC1C(C(=O)O)N2 (stereo unspecified),?,1%[0.335 µM],nt,2.6µM*
COCC(C)N1C(=O)Cc2c1nc(N)c1c(N)nc(N3CCN(c4ccccc4F)CC3)c(C#N)c21 (stereo unspecified),5.9µM*,?,50%,1.3µM*
CN(C)S(=O)(=O)c1ccc(N2CCCC2)c(C(=O)NCC2CCCCC2)c1,9.3µM*,8.9µM*,3%,?
COCCNC(=O)/C(C#N)=c1\s/c(=C\c2ccccc2OC(F)F)c(=O)n1Cc1ccccc1,4%,nt,nt,-2%
O=c1[nH]cn[nH]1,62%,0.56µM*,7%,0%
CN1CCN(C(=S)Nc2ccc(S(N)(=O)=O)cc2)CC1,-10%[1.15 µM],4%,-1%,9%
Oc1ccc(N2CCN(c3ccnc4cc(Cl)ccc34)CC2)cc1,3.3µM*,-25%,-18%,2.3µM*
COc1ccc(CCNC(=O)CSc2cn(Cc3ccccc3)c3ccccc23)cc1OC,?,11µM*,-2%,?
O=C(Cc1cccc(NC(=O)C2CCCN(C(=O)C3CCCCC3)C2)c1)Nc1cccc(C(=O)N2CCCC2)c1 (stereo unspecified),4.1µM*,-20%,-4%,?
O=C(CSc1ncnc2sc3c(c12)CCCC3)c1ccco1,39%,?,-1%,-11%
[2H]c1c([2H])c([2H])c(-c2nc(N3CCCCCC3)sc2C(=O)c2ccccc2)c([2H])c1[2H],?,?,26%,4.1µM*
Cc1[nH]nc2nc(SCC(=O)NC3CCCCC3)n(-c3ccc(Br)cc3)c(=N)c12,-13%,?,-17%,13µM*
CCN(CC)C(=O)CSc1nc(-c2cccs2)cc(-c2cccs2)c1C#N,8.3µM*,2.5µM*,-4%,?
CC1=CC(C)C(/C=N/N=C(N)N)C(C)C1 (stereo unspecified),12µM*,?,6%,2.9µM*
COc1ccc2nc(N3CCN(C(=O)C4COc5ccccc5O4)CC3)sc2c1 (stereo unspecified),5%,?,?,36%
SMILES,Pf growth 48h,HCV inhibitor,AMA1 RON2 block,Pf growth 96h
CCCSC1=C(C#N)C(c2cccs2)C(C(=O)Nc2ccccc2)=C(C)N1 (stereo unspecified),8.3µM*,11µM*,15%,10%
CCc1nc(CNC(=O)C2CCC(=O)N(Cc3ccccc3F)C2)no1 (stereo unspecified),?,20%,-7%,5%
C#CCOCCOCCOCCNc1nc(N2CCN(C(=O)CCCCCCCCCCNC(=O)[C@H](CO)n3cc(CCCSC)nn3)CC2)nc(N2CCN(C(=O)CCCCCCCCCCNC(=O)[C@H](CO)n3cc(CCCSC)nn3)CC2)n1,0.29µM*,10%,11%,0.1µM*
COc1ccc(OC)c(-c2nnc(-c3ccc(C)o3)o2)c1,10µM*,?,-2%,183%
CN1C[C@@H]2[C@@H]3C(=O)N(C)C(=O)[C@@H]3[C@](Cc3ccccc3)(C1=O)N2C(=O)c1ccccc1,nt,13%,14%,nt
COc1ccc(-n2nc3c(N4CCCC(C(=O)NCc5ccccc5C)C4)nnc(C)c3c2C)cc1 (stereo unspecified),12µM*,nt,nt,2.1µM*
CCc1nc(Nc2ccc(N3CCN(C(C)=O)CC3)cc2)c2oc3ccccc3c2n1,10µM*,-21%,-12%,32%
COc1cccc(-c2nnc(NC(=O)c3ccc4ncsc4c3)o2)c1,?,?,58%[2.32 µM],13µM*
Cc1cccc(-n2c(C)nc3c(cnn3-c3ccc(F)cc3)c2=O)c1,?,6.3µM*,16%,9.3µM*
CC1CC(C)CN(S(=O)(=O)c2ccc3c(c2)CC(=O)N3)C1 (stereo unspecified),?,-1%,9%,?
COc1ccc(NC(=O)N(C2CCCCC2)C2CCN(C(C)C)CC2)c(OC)c1,0%,3.5µM*,-4%,?
CC(C)NC(=O)CC(c1ccccc1)c1cc(Br)ccc1O (stereo unspecified),nt,?,-17%,?
COc1ccc(C2C3=C(Nc4ncnn42)c2ccccc2CCC3)cc1 (stereo unspecified),?,12%,31%,-8%
COc1ccc(-c2ccc([C@H]3[C@@H]4C=CCC[C@@]4(C)C(=O)N3Cc3ccccc3)c(F)c2)cc1,?,?,-4%,?
O=C(/C=C/c1ccccc1)Nc1ccc(Cl)cn1,104%,?,5%,-20%
NC(=O)NC(CC(=O)OCC(=O)Nc1nnc(-c2ccccc2)o1)c1ccc(Cl)cc1 (stereo unspecified),nt,nt,165%,nt
CCc1ccccc1NC(=O)c1ccc(CN2CCC(Cc3ccccc3)CC2)cc1,1µM*,13µM*,-7%,25%
COc1ccc(N2C(=NC(=O)C(C)Oc3ccccc3)SC3CS(=O)(=O)CC32)cc1 (stereo unspecified),6%,20%,-4%,-27%
O=C(NCCC(=O)N1CCCCCCC1)c1ccc(Br)cc1,13µM*,8%,65%,10µM*
O=C1c2c(O)ccc(O)c2C(=O)c2c(NCCNCCO)ccc(NCCNCCO)c21,0.83µM*,1.1µM*,10µM*,0.93µM*
CCn1c(COc2ccc(C)cc2)nnc1SCC(=O)Nc1ccc2c(c1)OCCO2,7%,?,6%,-19%
COc1ccc(C(C)=O)c(OCC(=O)NCCC2=CCCCC2)c1,nt,nt,16%,nt
CCOC(=O)CSc1nnc(-c2ccc3ncccc3c2)n1C,12µM*,10%,4%,-18%
O=C(Nc1ccn(Cc2ccccc2F)n1)c1ccc(COc2ccccc2Cl)cc1,?,16µM*,1%,nt
